Measured values: PubChem BioAssay (NCATS)
Results filed as inconclusive are left out. Entries that show only a call come without a potency. Calls of active or inactive are those of the source. Unless noted, calls follow the shape of the dose curve; as a rule, active = well fitted curve in the direction sought with a large enough effect; inconclusive = small, poorly fitted or top-dose-only effect, or another doubt; inactive = no such curve, though single readings can be large; an effect the other way counts as inactive or inconclusive.

Assays:
[1] = Cell Viability - NIH 3T3 (AID 541); conditions: NIH 3T3 cell viability, qHTS; activity change, negative = cytotoxicity: at 92.2 µM (top of the series);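 also: cells exposed to compound for 40 hours; nearly all actives have a fitted effect of over 25% in size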; also: potency is read from the fitted curve at half-maximal effect
Procedure, shortened: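 AC50 values reflect concentration-dependent loss of intracellular ATP in NIH 3T3 cells after 40 hr treatment in complete culture medium, quantified by luciferase-based luminescence.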

[2] = Cell Viability - SH-SY5Y (AID 544); conditions: SH-SY5Y neuroblastoma cell viability; viability change, negative = cytotoxic: at 92.2 µM (top of the series);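 also: cells exposed to compound for 40 hours; nearly all actives have a fitted effect of over 55% in size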; also: potency is read from the fitted curve at half-maximal effect
Procedure, shortened: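 Cytotoxicity is scored as a concentration-dependent fall in intracellular ATP in human SH-SY5Y cells treated 40 hr in complete culture medium. Potency is expressed as AC50 from a Hill equation fit.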

[3] = MultiTox-Fluor Cytotoxicity Assay - LYMP1-001 - Dead Cells (AID 946);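 also: cells exposed to compound for 16 h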
Procedure, shortened: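 LYMP1-001 lymphoblastoid cells (2500/well) treated 16 h at 37 C. Dead-cell protease cleavage of bis-AAF-R110 read at Ex/Em 485/520. Normalized to DMSO and 15 uM tetraoctylammonium bromide; AC50 from Hill fits.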

[4] = Cell Viability - LYMP1-003 - Assay at 40 hr (AID 964); also: nearly all actives have a fitted effect of over 60% in size
Procedure, shortened: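 This qHTS cytotoxicity screen treats human lymphoblastoid cells (LYMP1-003) with compounds for 40 hr and quantifies cellular ATP via luciferase luminescence.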

[5] = Cell Viability - LYMP2-011 (AID 969); also: nearly all actives have a fitted effect of over 60% in size; also: potency is read from the fitted curve at half-maximal effect
Procedure, shortened: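 Acute toxicity is scored as a concentration-dependent drop in intracellular ATP of a human lymphoblastoid line after 24 hr treatment. Values are AC50s modeled with the Hill equation.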

[6] = Cell Viability - LYMP2-015 (AID 971); also: nearly all actives have a fitted effect of over 55% in size; also: potency is read from the fitted curve at half-maximal effect
Procedure, shortened: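 Acute toxicity was scored as a concentration-dependent drop in intracellular ATP in lymphoblastoid cells after 24 hr compound exposure in complete medium. Detection used CellTiter-Glo luciferase luminescence.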

[7] = Cell Viability - LYMP2-023 (AID 975);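 also: cellular ATP measured by luciferase luminescence as viability proxy; nearly all actives have a fitted effect of over 55% in size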
Procedure, shortened: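 Concentration-dependent drop in intracellular ATP measures acute cytotoxicity in a human lymphoblastoid line treated for 24 hours in complete culture medium. AC50 values are taken from Hill-equation fits of qHTS data.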

[8] = Cell Viability - LYMP2-002 (AID 977)
Procedure, shortened: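 Luminescent ATP readout (CellTiter-Glo, 30 min room temperature) after 24 h compound exposure at 37 C of a human lymphoblastoid line, 2500 cells/well. AC50 values derived by standard Hill fitting of qHTS concentration-response data.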

[9] = Cell Viability - LYMP2-006 (AID 978); also: nearly all actives have a fitted effect of over 60% in size
Procedure, shortened: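 Human lymphoblastoid cells, 2500 per well, were preincubated 5 hr at 37 C, then exposed to compounds for 24 hr at 37 C in complete medium. Viability was read as intracellular ATP by CellTiter-Glo luminescence; AC50 from Hill-equation fits of qHTS concentration-response data.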

[10] = Cell Viability - LYMP2-007 (AID 979);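 also: cells exposed to compound for 24 h before reading; nearly all actives have a fitted effect of over 60% in size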; also: potency is read from the fitted curve at half-maximal effect
Procedure, shortened: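 Acute toxicity is scored as a concentration-dependent fall in intracellular ATP in human lymphoblastoid cells treated 24 hr at 37 C, measured by luciferase luminescence; Hill-equation modelling yields AC50.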

[11] = Cell Viability - LYMP2-010 (AID 981); also: nearly all actives have a fitted effect of over 55% in size; also: potency is read from the fitted curve at half-maximal effect
Procedure, shortened: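 Acute toxicity is scored as a concentration-dependent loss of cellular ATP in human lymphoblastoid cells after 24 hr compound exposure in complete medium. Tetraoctylammonium bromide is the positive control.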

[12] = Cell Viability - LYMP2-014 (AID 983); also: nearly all actives have a fitted effect of over 50% in size
Procedure, shortened: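 Decrease in intracellular ATP after 24 hr treatment at 37 C, measured by luciferase luminescence, indicated cytotoxicity. Concentration-response data were fitted with the standard Hill equation to give AC50.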

[13] = Cell Viability - LYMP2-018 (AID 985);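 also: compound exposure lasted 24 hr at 37 °C; nearly all actives have a fitted effect of over 50% in size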; also: potency is read from the fitted curve at half-maximal effect
Procedure, shortened: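 Acute cytotoxicity is scored as a concentration-dependent drop in intracellular ATP after 24 hr exposure of the lymphoblastoid line in complete culture medium, measured by luciferase luminescence. Potency is expressed as AC50 from Hill modelling.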

[14] = Cell Viability - LYMP2-020 (AID 986); also: nearly all actives have a fitted effect of over 55% in size
Procedure, shortened: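 Acute cytotoxicity in a human lymphoblastoid line is scored as a concentration-dependent fall in cellular ATP after 24 hr at 37 C in complete medium. The positive control is tetraoctylammonium bromide, and potency is given as Hill-fit AC50.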

[15] = Cell Viability - LYMP2-022 (AID 987); also: nearly all actives have a fitted effect of over 55% in size; also: potency is read from the fitted curve at half-maximal effect
Procedure, shortened: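 Acute toxicity in a human lymphoblastoid line is scored as decreased intracellular ATP after 24 hr compound treatment at 37 C. ATP is measured by CellTiter-Glo luminescence; curves are fitted with the Hill equation to give AC50.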

[16] = Cell Viability - LYMP2-026 (AID 989); also: nearly all actives have a fitted effect of over 50% in size
Procedure, shortened: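 Concentration-dependent loss of intracellular ATP in human lymphoblastoid cells after 24 hr at 37 C, quantified by luciferase luminescence. AC50 derived from standard Hill equation.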

[17] = molecular target: Retinoic acid receptor RXR-alpha (Homo sapiens) (UniProt P19793); assay: qHTS assay for small molecule agonists of retinoid X receptor alpha signaling (AID 588544; calls by dose curve)
Retinoic acid receptor RXR-alpha (Homo sapiens), sequence (P19793 whole entry, looked up): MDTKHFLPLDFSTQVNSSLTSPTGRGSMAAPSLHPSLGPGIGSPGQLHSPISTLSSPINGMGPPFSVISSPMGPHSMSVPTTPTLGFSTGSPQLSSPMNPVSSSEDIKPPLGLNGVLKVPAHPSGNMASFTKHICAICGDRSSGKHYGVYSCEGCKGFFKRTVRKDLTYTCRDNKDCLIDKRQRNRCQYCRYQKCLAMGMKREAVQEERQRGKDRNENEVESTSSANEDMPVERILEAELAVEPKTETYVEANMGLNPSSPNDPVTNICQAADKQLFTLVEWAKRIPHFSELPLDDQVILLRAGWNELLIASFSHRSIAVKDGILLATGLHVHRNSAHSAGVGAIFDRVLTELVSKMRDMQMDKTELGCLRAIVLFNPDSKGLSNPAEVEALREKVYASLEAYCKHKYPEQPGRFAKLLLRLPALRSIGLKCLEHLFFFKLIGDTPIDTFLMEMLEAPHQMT

[18] = molecular target: Voltage-gated inwardly rectifying potassium channel KCNH2 (Homo sapiens) (UniProt Q12809); assay: qHTS Assay for Small Molecule Inhibitors of the Human hERG Channel Activity (AID 588834);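 also: lower thallium flux fluorescence means stronger hERG block; nearly all actives have a fitted effect of over 50% in size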; also: potency is read from the fitted curve at half-maximal effect
Voltage-gated inwardly rectifying potassium channel KCNH2 (Homo sapiens), sequence (Q12809 whole entry, looked up): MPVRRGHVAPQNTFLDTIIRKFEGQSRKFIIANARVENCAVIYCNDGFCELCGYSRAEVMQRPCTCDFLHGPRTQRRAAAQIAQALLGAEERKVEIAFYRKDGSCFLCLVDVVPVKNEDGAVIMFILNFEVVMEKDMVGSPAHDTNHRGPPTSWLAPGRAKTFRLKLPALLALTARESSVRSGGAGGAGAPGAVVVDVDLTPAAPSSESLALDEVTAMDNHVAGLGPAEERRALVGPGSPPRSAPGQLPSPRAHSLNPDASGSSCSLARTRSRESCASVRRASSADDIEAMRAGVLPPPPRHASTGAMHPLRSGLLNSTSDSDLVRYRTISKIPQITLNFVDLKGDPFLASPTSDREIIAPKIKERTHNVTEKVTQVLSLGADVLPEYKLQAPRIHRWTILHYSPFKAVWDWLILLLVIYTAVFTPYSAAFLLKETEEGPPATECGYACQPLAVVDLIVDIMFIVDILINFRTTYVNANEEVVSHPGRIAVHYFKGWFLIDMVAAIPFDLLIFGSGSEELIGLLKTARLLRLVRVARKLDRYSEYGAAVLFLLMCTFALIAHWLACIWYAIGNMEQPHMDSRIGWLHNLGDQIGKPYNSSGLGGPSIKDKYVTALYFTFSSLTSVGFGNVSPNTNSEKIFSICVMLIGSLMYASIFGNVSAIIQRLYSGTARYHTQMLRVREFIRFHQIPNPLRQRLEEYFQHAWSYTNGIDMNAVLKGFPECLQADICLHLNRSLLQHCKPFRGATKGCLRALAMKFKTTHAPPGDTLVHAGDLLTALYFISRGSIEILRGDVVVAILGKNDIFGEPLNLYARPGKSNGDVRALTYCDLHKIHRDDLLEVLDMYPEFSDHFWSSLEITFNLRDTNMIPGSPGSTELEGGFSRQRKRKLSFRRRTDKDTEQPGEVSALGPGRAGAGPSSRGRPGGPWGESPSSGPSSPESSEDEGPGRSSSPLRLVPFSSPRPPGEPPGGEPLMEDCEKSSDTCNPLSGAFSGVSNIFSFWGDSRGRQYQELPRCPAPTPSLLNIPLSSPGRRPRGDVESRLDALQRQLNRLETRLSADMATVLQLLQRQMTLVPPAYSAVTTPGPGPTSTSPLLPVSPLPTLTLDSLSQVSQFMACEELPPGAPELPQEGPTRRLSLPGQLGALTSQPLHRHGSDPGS
Procedure, shortened: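 U2OS cells transduced with hERG via BacMam (MOI ~100), plated 2000/well, loaded with FluxOR thallium dye, compound ~10 min, then stimulation buffer; fluorescence decrease read kinetically; AC50 from Hill fits.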

[19] = Cell Viability - LYMP2-019 (AID 973); also: nearly all actives have a fitted effect of over 55% in size; also: potency is read from the fitted curve at half-maximal effect
Procedure, shortened: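 Cells plated at 2500/well and allowed 5 hr at 37 C before compound addition. After 24 hr incubation, CellTiter-Glo reagent was added, plates sat 30 min at room temperature, and luminescence was recorded.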

[20] = Cell Viability - LYMP2-001 (AID 921); also: nearly all actives have a fitted effect of over 70% in size; also: potency is read from the fitted curve at half-maximal effect
Procedure, shortened: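 Human lymphoblastoid cells (Coriell), 2500 per well, were preincubated 5 hr at 37 C, then exposed to compounds in complete medium for 24 hr at 37 C. Cellular ATP was read by CellTiter-Glo luminescence; AC50 from Hill fits of concentration-response data.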

SMILES	Potency [1]	Potency [2]	outcome [3]	Potency [4]	Potency [5]	Potency [6]	Potency [7]	Potency [8]	Potency [9]	Potency [10]	Potency [11]	Potency [12]	Potency [13]	Potency [14]	Potency [15]	Potency [16]	outcome [17]	Potency [18]	Potency [19]	Potency [20]
Nn1cnnc1	inactive	inactive	inactive	inactive	inactive	inactive	inactive	inactive	inactive	inactive	inactive	inactive	inactive	inactive	inactive	inactive	inactive	inactive		
c1ccc(NNc2ccccc2)cc1	inactive	inactive		inactive	inactive	inactive		inactive	inactive	inactive		inactive	inactive	inactive	inactive	inactive	inactive		inactive	
O=C(O)c1cccc(Cl)c1	inactive	inactive			inactive	inactive	inactive	inactive	inactive		inactive	inactive	inactive	inactive		inactive	inactive	inactive	inactive	inactive
Nc1ncc([N+](=O)[O-])s1		inactive		inactive	inactive	inactive	inactive	inactive	inactive	inactive	inactive	inactive	inactive	inactive	inactive	inactive		inactive	inactive	inactive
ClCCOCOCCCl		inactive	inactive		inactive		inactive	inactive	inactive	inactive	inactive	inactive		inactive	inactive	inactive	inactive	inactive	inactive	
OC[P+](CO)(CO)CO		inactive	inactive	inactive	39.8 µM (active)	15.8 µM (active)				15.8 µM (active)	20 µM (active)		7.94 µM (active)		12.6 µM (active)				15.8 µM (active)	15.8 µM (active)
COC(=O)Nc1cccc(OC(=O)Nc2cccc(C)c2)c1	inactive	39.8 µM (active)		inactive	inactive		inactive	inactive	inactive	inactive	inactive	inactive		inactive	inactive	inactive	inactive	inactive	inactive	inactive
CCOC(=O)C1OC1(C)c1ccccc1 (stereo not given)	inactive	inactive		inactive	inactive	inactive	inactive	inactive	inactive	inactive	inactive	inactive	inactive	inactive	inactive		inactive	inactive	inactive	inactive
Cc1cc(-c2ccc(N)c(C)c2)ccc1N	inactive	inactive	inactive	inactive	inactive	inactive	inactive	inactive	inactive	inactive	inactive	inactive	inactive	inactive	inactive	inactive		inactive		
CCC/C=N/O		inactive	inactive	inactive	inactive	inactive	inactive	inactive	inactive	inactive	inactive	inactive		inactive	inactive		inactive	inactive	inactive	inactive
c1ccoc1		inactive	inactive		inactive	inactive	inactive	inactive	inactive	inactive		inactive	inactive	inactive	inactive	inactive	inactive	inactive	inactive	inactive
O=C(O)c1cc(Cl)ccc1Cl	inactive		inactive	inactive	inactive	inactive	inactive	inactive			inactive	inactive	inactive	inactive	inactive	inactive	inactive	inactive	inactive	inactive
CC(=O)[O-].CC(=O)[O-].CC(=O)[O-].[Cr+3]	inactive	inactive	inactive	inactive		inactive	inactive	inactive	inactive	inactive	inactive	inactive	inactive			inactive		inactive	inactive	inactive
Nc1ccc(-c2ccc(N)cc2)cc1	inactive	inactive	inactive	inactive	inactive	inactive	inactive	inactive		inactive	inactive	inactive	inactive	inactive	inactive	inactive	inactive	inactive		inactive
CCC#N		inactive	inactive		inactive	inactive	inactive	inactive	inactive	inactive	inactive	inactive	inactive	inactive	inactive	inactive	inactive	inactive		inactive
O=S(=O)(O)F	inactive		inactive	inactive		inactive		inactive	inactive		inactive		inactive	inactive	inactive	inactive	inactive		inactive	inactive
Nc1ccc(-c2ccccc2)cc1	inactive		inactive	inactive			inactive	inactive	inactive	inactive	inactive		inactive	inactive	inactive	inactive	inactive	inactive		
CC(C)[C@]12CC(=O)[C@H](C)[C@H]1C2	inactive		inactive	inactive		inactive	inactive			inactive		inactive	inactive		inactive	inactive	inactive	inactive	inactive	inactive
CCOP(=O)(OCC)OCC		inactive		inactive		inactive			inactive	inactive	inactive	inactive	inactive	inactive		inactive	inactive	inactive	inactive	inactive

SMILES	Potency [1]	Potency [2]	outcome [3]	Potency [4]	Potency [5]	Potency [6]	Potency [7]	Potency [8]	Potency [9]	Potency [10]	Potency [11]	Potency [12]	Potency [13]	Potency [14]	Potency [15]	Potency [16]	outcome [17]	Potency [18]	Potency [19]	Potency [20]
CCN(CC)N=O	inactive	inactive	inactive	inactive	inactive	inactive	inactive	inactive	inactive	inactive	inactive	inactive	inactive	inactive	inactive		inactive	inactive		inactive
CN(C)c1ccccc1	inactive	inactive	inactive		inactive	inactive		inactive	inactive		inactive	inactive	inactive	inactive			inactive			inactive
c1ccc(OCC2CO2)cc1 (stereo not given)		inactive	inactive	inactive	inactive		inactive	inactive	inactive		inactive	inactive	inactive		inactive	inactive	inactive	inactive	inactive	inactive
Clc1cccc2ccccc12		inactive	inactive	inactive	inactive	inactive	inactive	inactive	inactive	inactive	inactive	inactive	inactive	inactive	inactive		inactive	inactive	inactive	inactive
Cc1ccc(N)cc1N	inactive			inactive	inactive	inactive			inactive		inactive	inactive	inactive	inactive	inactive	inactive	inactive	inactive	inactive	inactive
Cl/C=C/Cl	inactive		inactive	inactive	inactive		inactive	inactive	inactive	inactive	inactive	inactive	inactive	inactive	inactive	inactive	inactive	inactive	inactive	inactive
Cc1ccc2c(C)cccc2c1	inactive			inactive		inactive	inactive	inactive		inactive		inactive	inactive	inactive	inactive	inactive	inactive	inactive	inactive	inactive
CCCCC(=O)Cl	inactive					inactive	inactive	inactive	inactive		inactive	inactive	inactive	inactive		inactive	inactive	inactive		inactive
CCCCC#N	inactive	inactive		inactive		inactive	inactive	inactive	inactive	inactive	inactive	inactive	inactive	inactive	inactive	inactive	inactive	inactive	inactive	inactive
C=CC(=O)OCCN(C)C	inactive		inactive	inactive	inactive	inactive	inactive	inactive	inactive	inactive	inactive	inactive	inactive				inactive	inactive	inactive	inactive
CC1CC(=O)O1 (stereo not given)		inactive	inactive	inactive	inactive	inactive	inactive		inactive	inactive	inactive	inactive	inactive	inactive	inactive	inactive	inactive	inactive	inactive	inactive
CCCCNC(=O)n1c(NC(=O)OC)nc2ccccc21	5.01 µM (active)	6.31 µM (active)	inactive		inactive	inactive	inactive	inactive	inactive	inactive	inactive	inactive		inactive		inactive	inactive	inactive	inactive	inactive
CC(C)(Cl)Cl	inactive		inactive	inactive	inactive	inactive	inactive	inactive		inactive	inactive		inactive	inactive	inactive	inactive	inactive	inactive	inactive	
CC(C)(C)C(O)(CCc1ccc(Cl)cc1)Cn1cncn1 (stereo not given)	inactive	inactive	inactive	inactive	inactive	inactive		inactive	inactive	inactive	inactive	inactive	inactive	inactive	inactive		inactive	20 µM (active)		inactive
CSSC		inactive	inactive	inactive	inactive	inactive	inactive	inactive	inactive	inactive	inactive			inactive	inactive	inactive	inactive		inactive	inactive
Oc1cc(Cl)ccc1Cl	inactive	inactive	inactive	inactive	inactive	inactive		inactive	inactive	inactive		inactive	inactive	inactive	inactive	inactive	inactive	inactive	inactive	inactive
O=[N+]([O-])c1cc(Cl)c(Cl)cc1Cl		inactive		inactive	inactive	inactive	inactive	inactive	inactive	inactive		inactive	inactive	inactive	inactive	inactive	inactive	inactive	inactive	inactive
ClP(Cl)(Cl)(Cl)Cl	inactive		inactive	inactive	inactive	inactive	inactive	inactive	inactive	inactive			inactive	inactive	inactive	inactive	inactive		inactive	inactive
ClCCOCCCl		inactive	inactive	inactive	inactive	inactive	inactive	inactive	inactive	inactive	inactive	inactive	inactive	inactive	inactive		inactive	inactive	inactive	inactive
